Bioassay records from PubChem BioAssay.
In the library only some 11% were active in any assay of this set; here they are far more common.
ALOX12 inhib = 12-hLO (ALOX12) enzyme inhibition; P18054; purified 12-hLO, xylenol orange hydroperoxide absorbance; Potency, µM (titrated, usually from 57.1 µM), without a hit: top-dose activity change, negative = inhibition, actives largely listed as inhibitors; 0.12% of 150,000 active; AID 1452; also: potency is read from the fitted curve at half-maximal effect; nearly all actives have a fitted effect of over 55% in size
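Lipoxygenase turnover measured by absorbance at 573 and 405 nm after Fe-XO development. Human 12hLO 150 nM, arachidonate 40 uM, pH 7.0 Hepes buffer with detergent; 15 min compound preincubation, 30 min reaction.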
PNC inhibitor = perinucleolar compartment assembly inhibition; 3.1% of 140,000 active; PC3M PTB-GFP, PNC prevalence imaging, 16 h; hits give low values; activity change (PNC), negative = inhibition, % at 10 µM;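 active = readout at or below -70, meaning at least 70% loss of cells showing the perinucleolar compartment, a nuclear body marking cancer cells; inconclusive = readout between -30 and a set limit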;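 also: plate controls were DMSO wells for no effect and camptothecin positive control wells for full effect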
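PC3M cells stably expressing PTB-GFP, 750–1000 cells/well, treated 16 h at 37 °C with compound (23 nl of library stock), in duplicate. After paraformaldehyde fixation and Hoechst stain, imaged at 20x; PNC prevalence scored by image analysis.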
HPGD block = blocks human HPGD enzyme activity; P15428; AID 894; 4.3% of 150,000 active; Potency, µM, without a hit: at the top dose activity change, negative = inhibition, most hits filed as inhibitors; purified HPGD, NADH fluorescence kinetic, PGE2 substrate; active = well fitted inhibition curve with a large enough effect, not every such curve was filed as active; inconclusive = small, poorly fitted or top-dose-only effect, or another doubt; inactive = no such curve, though single readings can be large or run the other way; also: potency is read from the fitted curve at half-maximal effect
Target sequence (P15428 whole entry, looked up): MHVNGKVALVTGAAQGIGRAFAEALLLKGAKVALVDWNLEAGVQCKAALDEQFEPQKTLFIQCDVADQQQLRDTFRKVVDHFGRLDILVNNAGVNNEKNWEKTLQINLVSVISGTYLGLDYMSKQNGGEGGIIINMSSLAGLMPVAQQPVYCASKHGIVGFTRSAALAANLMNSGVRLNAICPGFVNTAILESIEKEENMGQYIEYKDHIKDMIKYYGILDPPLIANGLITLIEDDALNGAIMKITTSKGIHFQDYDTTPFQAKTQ
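20 nM HPGD preincubated 15 min at room temperature with compound in 50 mM Tris-HCl pH 8, 0.01% Tween 20. Started with 1 mM NAD+ and 30 uM prostaglandin E2; NADH fluorescence (360/450 nm) read 5 times over 30-s intervals, last minus first.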
IMPase Li cell = IMPase inhibition in cells with lithium potentiation. CHO-M1 cells, IP1 TR-FRET (IP-One), carbachol + lithium. Potency, µM (highest dose often 59.4 µM), inactives show at the top dose activity, negative = IMPase inhibition, usual class: inhibitors. 0.35% of 210,000 active;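 also: IP1 builds up when IMPase is blocked and the TR-FRET signal falls; potency is read from the fitted curve at half-maximal effect; plate controls were basal vehicle for no effect and high inhibitor control for full effect; nearly all actives have a fitted effect of over 50% in size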
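IP1 accumulation measured by competitive TR-FRET in lysed CHO-M1 cells after 30 min compound exposure at 37C, with a small lithium addition to potentiate weak responses. Hill-equation AC50 from ratio and donor-channel data.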
ALDH1A1 inh = inhibitors of human aldehyde dehydrogenase 1A1; P00352; Purified ALDH1A1, NADH fluorescence, propionaldehyde substrate; Potency, µM (doses to about 75.3 µM), for inactives: top-dose activity, negative = inhibition, most hits filed as inhibitors; 7.3% of 220,000 active; active = well fitted inhibition curve with a large enough effect, not every such curve was filed as active; inconclusive = small, poorly fitted or top-dose-only effect, or another doubt; inactive = no such curve, though single readings can be large or run the other way;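 also: potency is read from the fitted curve at half-maximal effect; plate controls were no enzyme wells and a reference inhibitor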
IMPase cell inh = membrane-permeable compound that blocks inositol monophosphatase | 120,000 tested, under 10 active | P97697 | inhibition (IP1 accumulation), % at 46.1 µM | CHO-M1 cells, IP1 accumulation, HTRF TR-FRET ratio; active = well fitted curve in the direction sought with a large enough effect in the signal ratio, not every such curve was filed as active; inconclusive = small, poorly fitted or top-dose-only effect, or a change in a side signal; inactive = no such curve, though single readings can be large or run the other way; the % refers to the signal ratio;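 also: cells stimulated with carbachol in lithium chloride buffer; plate controls were DMSO basal wells for no effect and reference inhibitor wells for full effect; higher means more IMPase inhibition seen as more IP1 and lower FRET ratio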
Target sequence (P97697 whole entry, looked up): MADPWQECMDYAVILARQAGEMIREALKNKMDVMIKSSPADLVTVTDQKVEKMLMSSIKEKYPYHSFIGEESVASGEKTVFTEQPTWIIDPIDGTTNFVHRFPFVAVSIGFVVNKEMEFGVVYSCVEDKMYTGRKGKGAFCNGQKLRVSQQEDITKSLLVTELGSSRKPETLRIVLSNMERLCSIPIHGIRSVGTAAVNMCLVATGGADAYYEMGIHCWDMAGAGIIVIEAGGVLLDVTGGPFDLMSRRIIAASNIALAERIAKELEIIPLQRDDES
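Measured: the HTRF emission ratio (665/620 nm) plus the 620 nm donor channel, each fitted to the Hill equation to give AC50. Cells were CHO-M1 given compounds up to 46 uM and a 30 min carbachol stimulation at 37C.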
* marks the source's active call; other numbers are inactive results; ? = inconclusive; · = no result shown; [ ] = another dose, or the depositor's remark. Unless noted, calls follow the shape of the dose curve; as a rule, active = well fitted curve in the direction sought with a large enough effect; inconclusive = small, poorly fitted or top-dose-only effect, or another doubt; inactive = no such curve, though single readings can be large; an effect the other way counts as inactive or inconclusive. Unless noted, % is scaled to controls: 0 for no effect and ±100 for the full control effect.

SMILES | ALOX12 inhib | PNC inhibitor | HPGD block | IMPase Li cell | ALDH1A1 inh | IMPase cell inh
COC(=O)C(C(=O)Nc1ccccc1C)C1CCCC1 (configuration not stated) | 0% | -83* | -1% | -4%[38.3 µM] | -6% | 3
O=C(Oc1ccc2c(-c3ccccc3)cc(=O)oc2c1)C1CCCCC1 | 2% | 74 | ? | 13%[38.3 µM] | 2.2µM* | -3
Cc1sc2c3ccsc3ccc2[n+]1C | · | · | · | 9% | 4.5µM* | ·
Cc1ccc(S(=O)(=O)Nc2c(C)nn(C)c2C)cc1 | 5% | ? | -3% | -13%[38.3 µM] | 10% | 8
COC(=O)c1ccc(COC(=O)c2ccc(N(C)C)cc2)cc1 | -5% | -13 | ? | 28%[38.3 µM] | 25µM* | 2
CCOc1ccc(NC(=O)CSc2nc3[nH]ncc3c(=O)n2-c2ccccc2OC)cc1 | -2% | -11 | -9% | -5% | 8.9µM* | ·
O=S(=O)(Nc1cc(Sc2cccc3cccnc23)c(O)c2ccccc12)c1ccc(F)cc1 | -8% | -118* | 1.3µM* | 15% | 28µM* | ·
CCOC(=O)c1sc2nc(CSc3ccccc3)nc(N3CCC(C(N)=O)CC3)c2c1C | · | · | · | 21% | ? | ·
COc1ccccc1NC(=S)NCCSc1ccc(Cl)cc1 | ? | 11 | -10% | 3% | 0% | 13
COc1ccccc1N1C(=O)C2C(c3ccccc3F)NN(C(=O)c3ccc(C)cc3)C2C1=O (configuration not stated) | -9% | 37 | ? | 7% | 8% | ·
COc1ccc(NC(=O)c2ccco2)cc1NC(=O)c1cc(OC)c(OC)c(OC)c1 | · | · | · | · | · | -2
CCOc1ccc(S(=O)(=O)NN)cc1 | -3% | -25 | -1% | -4%[38.3 µM] | 2µM* | 5
CCOc1cc(C(=O)Nc2ccc3c(c2)n(C)c(=O)c(=O)n3C)cc(OCC)c1OCC | · | · | · | · | · | 1
CC1CC1c1ccc(/C=C(\C#N)C(=O)Nc2ccccc2Cl)o1 (configuration not stated) | -5% | 18 | -8% | 14% | ? | ·
COc1ccccc1-c1noc(-c2ccco2)n1 | -1% | -118* | -5% | 3%[38.3 µM] | -6% | -3
O=C1CC(=O)N(CCNc2ncc(C(F)(F)F)cc2Cl)C(=O)N1 | -12% | 49 | -18% | -11%[38.3 µM] | 7% | 0
COc1ccc(CN2C(=O)C(O)(CC(=O)c3ccc4c(c3)OCO4)c3ccccc32)cc1OC (configuration not stated) | -9% | 24 | -6% | 14%[38.3 µM] | 4.5µM* | 1
Cc1cc(Cl)ccc1OCCCC(=O)N1CCCc2ccccc21 | -10% | -94* | -18% | 24%[38.3 µM] | -3% | 8
C[C@@H]1CCC2[C@](C)(CO)C(O)CC[C@@]2(C)[C@@]12CC[C@](CO)(CCO)O2 (some centres not stated) | 0% | · | -4% | 1% | 3% | ·
COc1ccc2nc3oc(C(=O)N4CCCCC4)cc3cc2c1 | 4% | -100* | ? | 1% | ? | -1
Cc1ccc2c(CN3CCN(C(=O)c4ccco4)CC3)cc(=O)oc2c1C | · | · | · | -2% | 25µM* | ·
CC(=O)Nc1ccc(S(=O)(=O)NCCSCc2ccco2)cc1 | -11% | 21 | -6% | · | 3% | 2
O=C(c1csnn1)N1CCC[C@@]2(CCN(C(c3ccccc3)c3ccccc3)C2)C1 | 3% | · | -11% | 13% | -1% | ·
CSc1ncnc2c1ncn2[C@@H]1O[C@@H](CO)[C@H](O)O[C@@H]1O | -5%[11.4 µM] | · | -3% | -2% | 8%[13.5 µM] | ·
c1coc(CN=C2NC(=NCc3ccco3)c3ccccc32)c1 | -6% | -25 | -25% | 24%[38.3 µM] | 25µM* | 1
COc1cc(C(=O)N(Cc2ccco2)Cc2cc3ccccc3[nH]c2=O)cc(OC)c1OC | -6% | -2 | -19% | 5%[38.3 µM] | 22µM* | 5
O=C1C[C@@H]2CCN3C(=O)CCC[C@@H]([C@H]23)[C@@H]1Cc1ccccc1 | 0%[0.00818 µM] | · | -1% | 9% | 16µM* | ·
CN(C)C[C@H]1CCC2=C(C1=O)C(c1ccc(Cl)c(Cl)c1)C1=C(CC[C@H](CN(C)C)C1=O)O2 | -4%[11.4 µM] | · | -15% | 15% | -10%[13.5 µM] | ·
